The values that follow come from PubChem BioAssay.

For assay [1], the system named is Wnt5a (protein binding on small-molecule microarray). Kind of assay: small molecules binding Wnt5a protein – biophysical, small-molecule microarray, 635/667 nm fluorescence, primary screen (AID 1142).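 Also: fluorescence read at 667 nm with signal to noise per printed feature.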 The note with it: 635 nm fluorescence, higher = more signal.
The nature of assay [2]: ATP-based viability of Huh7 replicon cells – cell-based, CellTiter-Glo luminescence, basal, 48 h, cytotoxicity control for HCV replication inhibitor project, primary screen (AID 1143).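 Also: Huh7 hepatoma cells carrying a hepatitis C replication reporter with no stimulus; test concentration not given here.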 The note with it: higher = more signal, called active from +8 up or from −8 down.
A short description of assay [3]: Pseudomonas biofilm growth suppression – PAO1 strain, BacTiter-Glo luminescence, LB-PBS, primary screen (AID 1144). The note with it: P. aeruginosa PAO1 biofilm, 12 h, higher = more signal.
Assay [4] is described as follows: basal CRE-LacZ reporter activity in PC12 – cell-based, unstimulated, primary screen (AID 1145). The note with it: no forskolin, luminescence, 4.5 h, higher = more signal, called active from +8 up or from −8 down.
A short description of assay [5]: forskolin-driven CRE-LacZ activity in PC12 – cell-based, CRE-LacZ reporter, forskolin-stimulated, primary screen (AID 1146).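 Also: PC12 cells with 6xCRE LacZ reporter stimulated by forskolin 10 µM; beta-galactosidase reporter signal reflecting CREB driven transcription.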 The note with it: luminescence, 4.5 h, higher = more signal, called active from +8 up or from −8 down.
For assay [6], the target named is Streptavidin (Streptomyces avidinii) (UniProt P22629). Kind of assay: compounds binding control protein streptavidin – biophysical, small-molecule microarray, 635/667 nm fluorescence, artefact control for SMM compound annotation, primary screen (AID 1147).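 Also: signal reflects streptavidin binding to arrayed compounds as a control protein.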 The note with it: higher = more signal.
Assay [7] in a line: probe aInhba binding on compound microarray – biochemical, small-molecule microarray, 635/667 nm fluorescence, primary screen (AID 1148).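 Also: score merges 667nm spot fluorescence with signal-to-noise for antibody binding to printed compounds.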 The note with it: higher = more signal.
Assay [8] addresses Torsin-1A (Homo sapiens) (UniProt O14656). Kind of assay: TOR1A wild-type binding on microarray – cell lysate, small-molecule microarray, lysate, 635/667 nm, primary screen (AID 1149). The note with it: COS7 hTOR1A-WT lysate, 635 nm fluorescence, higher = more signal.
Assay [9] has the same target. Kind of assay: torsin A mutant lysate binding on microarrays – cell lysate, small-molecule microarray, COS7 lysate, 635/667 nm fluorescence, primary screen (AID 1150).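 Also: score pools 667 nm emission and signal to noise measuring lysate protein binding.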 The note with it: COS7 hTOR1A mutant lysate, 635 nm fluorescence, higher = more signal.
For assay [10], the system named is Sonic hedgehog protein (Shh). The assay can be described thus: Sonic hedgehog microarray binding compounds – biochemical, small-molecule microarray, 635/667 nm fluorescence, primary screen (AID 1151).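 Also: Shh protein binding to compounds spotted on small-molecule microarray slides; score combines spot fluorescence intensity with signal-to-noise across triplicate slides.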 The note with it: 635 nm fluorescence, higher = more signal.

Active and inactive are the calls of the source. Unless noted, no rule for the calls is given here.

Torsin-1A (Homo sapiens), sequence (O14656 whole entry, looked up): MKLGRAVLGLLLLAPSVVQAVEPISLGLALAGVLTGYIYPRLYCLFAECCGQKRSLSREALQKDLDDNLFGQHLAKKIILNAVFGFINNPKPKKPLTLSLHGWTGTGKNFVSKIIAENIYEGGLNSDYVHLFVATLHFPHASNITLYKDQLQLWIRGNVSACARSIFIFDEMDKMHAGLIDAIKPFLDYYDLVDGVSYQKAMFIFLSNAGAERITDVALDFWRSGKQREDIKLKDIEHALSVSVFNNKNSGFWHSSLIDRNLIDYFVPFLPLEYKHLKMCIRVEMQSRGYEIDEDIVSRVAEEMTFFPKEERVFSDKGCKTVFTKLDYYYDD
Streptavidin (Streptomyces avidinii), sequence (P22629 whole entry, looked up): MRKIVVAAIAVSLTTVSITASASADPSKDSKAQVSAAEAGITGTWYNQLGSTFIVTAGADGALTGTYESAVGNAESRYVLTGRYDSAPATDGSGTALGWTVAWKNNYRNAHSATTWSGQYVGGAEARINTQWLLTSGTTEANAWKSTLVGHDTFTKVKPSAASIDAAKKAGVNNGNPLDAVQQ

On to `CC1(C)C(=O)C(c2ccccc2)=C2CN3C(=O)N(CCc4ccccc4)C(=O)C3(Cc3ccc(C(F)(F)F)cc3)C=C21` (stereo not given), for which the composite z-score in [1] is 0.437; in [6], 1.19; in assay [7], 0.196; in [8] it was -0.102; in [9], 0.608; in assay [10] it was -1.01. In addition, the z-score is -1.29 (inactive) in assay [2], 0.332 (inactive) in assay [3], -0.379 (inactive) in [4] and 0.866 (inactive) in assay [5].
Turning to `COC(=O)[C@@]1(Cc2ccccc2CN=[N+]=[N-])N=C(c2ccc(OCCCO)cc2)O[C@H]1c1ccccc1`, the composite z-score in assay [1] was 0.337; in assay [6] it was -0.533; in [7] it was 0.412; in assay [8], 0.0213; in [9], 0.925; in assay [10] it was 0.381. In addition, the z-score is -4.77 (inactive) in assay [2], -1.09 (inactive) in assay [3], 2.38 (inactive) in assay [4] and -0.923 (inactive) in assay [5].
As to `C=C(/C(=C/C[C@H](OC(=O)c1ccncc1)c1cccc(OCCO)c1)c1cnc2ccccc2c1)C(C)C`, the composite z-score was 0.518 in assay [1]; 0.929 in assay [6]; -0.05 in [7]; -0.382 in assay [8]; -0.22 in assay [9]; 2.23 in assay [10]. Moreover, the z-score is -7.81 (inactive) in [2], 0.503 (inactive) in assay [3], 30.3 (active) in assay [4] and -0.386 (inactive) in [5].
With `COc1cc(NN2C(C(O)C3CCCCC3)C=CC3C(=O)N(c4ccccc4)C(=O)C32)cc(OC)c1OC` (stereo not given), the composite z-score is 0.316 in [1]; 0.775 in assay [6]; 0.121 in [7]; -0.224 in assay [8]; 0.335 in assay [9]; -0.686 in [10]. Moreover, the z-score is -2.88 (inactive) in assay [2], -0.408 (inactive) in assay [3], 0.436 (inactive) in assay [4] and -0.0678 (inactive) in assay [5].
As to `COc1cc(NN2C(C(O)c3ccc(I)cc3)C=CC3C(=O)N(c4ccccc4)C(=O)C32)cc(OC)c1OC` (stereo not given), the composite z-score in assay [1] was found to be 0.378; in assay [6] it was 0.901; in [7] it was 0.233; in [8], 0.544; in [9], 0.743; in assay [10], 0.325. Moreover, the z-score in assay [2] is -3.44 (inactive); in assay [3], -1.28 (inactive); in assay [4] it was -0.136 (inactive); in assay [5] it was 0.0938 (inactive).
As for `CC(C)CNC(=O)[C@@]1(C)c2ccccc2C(=O)N(Cc2cc(C(F)(F)F)cc(C(F)(F)F)c2)[C@H]1c1ccc(CO)cc1`, the composite z-score in assay [1] was -0.445; in assay [6], -0.366; in [7] it was -0.0987; in [8] it was -0.918; in assay [9] it was -0.267; in assay [10], -0.117. Moreover, the z-score in [2] was -3.12 (inactive); in [3] it was 0.92 (inactive); in assay [4] it was 0.414 (inactive); in assay [5], -0.578 (inactive).
As for `COC(=O)c1c2oc(c1C(=O)OC)C(=O)N1CCC[C@H]1Cn1nncc1CN(Cc1ccccc1)C(=O)N[C@H](CO)CC2`, the composite z-score in [1] was 0.533; in assay [6] it was 0.0789; in [7], -0.0448; in [8], -0.14; in assay [9], -0.0715; in assay [10], 0.658. Also, the z-score in assay [2] is 0.246 (inactive); in [3], -0.294 (inactive); in assay [4], 0.251 (inactive); in [5] it was -0.147 (inactive).
On to `COC(=O)[C@@]1(Cc2ccccc2)[C@H]2c3cc(C(=O)N4CCCC4)n(CCSCCO)c3C[C@H]2CN1C(=O)c1ccccc1`, for which the composite z-score in assay [1] amounted to 0.554; in [6] it was 1.15; in assay [7] it was 0.545; in [8] it was 0.424; in assay [9], 0.989; in [10], 0.0779. Further, the z-score in [2] is -1.17 (inactive); in assay [3], 0.019 (inactive); in assay [4], 0.387 (inactive); in assay [5], 2.14 (inactive).
For `C=CCNC(=O)[C@@H]1[C@H]2C(=O)O[C@H](c3ccccc3)[C@H](c3ccccc3)N2[C@H](c2ccc(O)cc2)[C@@]12C(=O)Nc1ccc(C#CCC(C(=O)OC)C(=O)OC)cc12`, the composite z-score in [1] is 0.0513; in assay [6], 0.138; in assay [7], -0.018; in assay [8] it was 0.131; in assay [9], 1.76; in [10] it was 0.8. Besides, the z-score is -5.09 (inactive) in assay [2], -1.02 (inactive) in assay [3], -0.608 (inactive) in [4] and -0.746 (inactive) in [5].
Turning to `COC(=O)[C@@]1(Cc2ccccc2CN=[N+]=[N-])N=C(c2ccc(OCCCO)cc2)O[C@H]1c1ccccc1CN=[N+]=[N-]`, the composite z-score in assay [1] was 1.25; in [6], -0.754; in assay [7] it was -0.154; in assay [8], -2.13; in assay [9], 0.0755; in [10] it was -0.427. In addition, the z-score is -4.34 (inactive) in assay [2], -0.166 (inactive) in assay [3], 1.75 (inactive) in assay [4] and -0.547 (inactive) in assay [5].
Turning to `COC(=O)C(CC#Cc1ccc2c(c1)[C@]1(C(=O)N2)[C@H](C(=O)Nc2nc3ccccc3s2)[C@H]2C(=O)O[C@H](c3ccccc3)[C@H](c3ccccc3)N2[C@@H]1c1ccc(OCCO)cc1)C(=O)OC`, the composite z-score in assay [1] is 1.07; in assay [6], 1.25; in [7], 0.146; in assay [8], 1.65; in assay [9], 0.541; in assay [10], 1.53. The z-score in assay [2] was -2.48 (inactive); in assay [3] it was -1.7 (inactive); in assay [4] it was 0.415 (inactive); in assay [5], -0.856 (inactive).
For the compound `O=C1c2ccccc2[C@](Cc2ccccc2I)(C(=O)NC2CC2)[C@H](c2ccc(CO)cc2)N1Cc1ccccc1C(F)(F)F`, the composite z-score was -0.15 in assay [1]; 0.671 in assay [6]; 1.25 in [7]; 0.147 in [8]; 0.16 in assay [9]; 0.792 in assay [10]. In addition, the z-score was -4.84 (inactive) in assay [2], -0.0186 (inactive) in [3], 0.764 (inactive) in assay [4] and -0.5 (inactive) in assay [5].
Consider `[N-]=[N+]=Nc1ccccc1C[C@]1(C(=O)NCc2ccccc2)COC(c2ccc(OCCCO)cc2)=N1`, for which the composite z-score in assay [1] is 0.607; in assay [6], 1.01; in assay [7], -0.104; in [8], 0.413; in assay [9], 0.932; in assay [10] it was 0.153. Besides, the z-score was -4.89 (inactive) in assay [2], 0.106 (inactive) in assay [3], 0.101 (inactive) in assay [4] and -1.31 (inactive) in assay [5].
With `CC(=O)n1cc(C(O)C2C=CC3C(=O)N(c4ccccc4)C(=O)C3N2Nc2ccc(C(C)C)cc2)c2ccccc21` (stereo not given), the composite z-score in [1] was 0.076; in [6] it was 1.88; in assay [7], 0.161; in assay [8], -0.285; in assay [9], 0.617; in assay [10], -0.69. The z-score is -0.609 (inactive) in [2], -0.827 (inactive) in [3], 0.24 (inactive) in assay [4] and -0.247 (inactive) in [5].
